The panel holds about 83,000 compounds, 20% with a hit somewhere; the sample as a whole holds those more often.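 In brief: 96-well plates, 48 h treatment, single concentration, percent growth endpoint.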 A number with no mark means an inactive call. Activity calls are given as the source filed them. The calls were made as follows: active = growth percent below 10; inactive = the rest.
Assays:
Test in all cases: NCI-60 one-dose screen, 48 h (100 = growth as untreated, 0 = no growth, -100 = all killed)
Conditions in all cases: 10 µM unless noted
NCI-H23 lung = tested on: NCI-H23 lung
NCI-H226 lung = tested on: NCI-H226 lung
NCI-H322M lung = tested on: NCI-H322M lung
HOP-62 NSCLC = tested on: HOP-62 NSCLC
NCI-H460 lung = tested on: NCI-H460 lung
HOP-92 NSCLC = tested on: HOP-92 NSCLC
NCI-H522 lung = tested on: NCI-H522 lung
A549/ATCC NSCLC = tested on: A549/ATCC NSCLC
786-0 renal = tested on: 786-0 renal
COLO 205 colon = tested on: COLO 205 colon
K-562 leukemia = tested on: K-562 leukemia
MALME-3M melanoma = tested on: MALME-3M melanoma
MDA-MB-231 breast = tested on: MDA-MB-231 breast
RXF 393 renal = tested on: RXF 393 renal
SF-295 CNS = tested on: SF-295 CNS
SF-539 CNS = tested on: SF-539 CNS
UACC-257 melanoma = tested on: UACC-257 melanoma
DU-145 prostate = tested on: DU-145 prostate
SF-268 CNS = tested on: SF-268 CNS
M14 melanoma = tested on: M14 melanoma

Compound	growth (NCI-H23 lung)	growth (NCI-H226 lung)	growth (NCI-H322M lung) [%]	growth (HOP-62 NSCLC)	growth (NCI-H460 lung)	growth (HOP-92 NSCLC)	growth (NCI-H522 lung)	growth (A549/ATCC NSCLC)	growth (786-0 renal)	growth (COLO 205 colon)	growth (K-562 leukemia)	growth (MALME-3M melanoma)	growth (MDA-MB-231 breast)	growth (RXF 393 renal)	growth (SF-295 CNS)	growth (SF-539 CNS)	growth (UACC-257 melanoma) [%]	growth (DU-145 prostate)	growth (SF-268 CNS) [%]	growth (M14 melanoma)
CN1CCN(C2=C(Cl)C(=O)c3ccccc3C2=O)CC1	55.5%	94.2%	97.4	94.9%	92.3%	102%	25.1%	81.4%	84.7%	81.4%	23.1%	4.5% (active)	41.6%	101%	84.1%	105%	56.5	–	–	–
CC(=O)Nc1cccc(C2=CC(c3ccc(C)cc3)n3ncnc3N2)c1 (stereo not drawn)	97.4%	92.7%	107	101%	107%	77.7%	94.8%	108%	95%	–	86.2%	119%	87.8%	96.4%	114%	95.3%	112	102%	94	112%
O=[N+]([O-])c1ccc2[nH]cc(-c3c4ccsc4cc4[nH]c5ccc([N+](=O)[O-])cc5c34)c2c1	7.93% (active)	-9.9% (active)	20.4	10.8%	4.39% (active)	26.8%	-22.9% (active)	5.78% (active)	-44% (active)	-50.3% (active)	–	30.1%	-5.82% (active)	-42.2% (active)	-4.03% (active)	-44.9% (active)	41.8	-14.3% (active)	19.3	–
N#C/C=C(\c1ccc([N+](=O)[O-])cc1)n1nnc2cc(Cl)c(Cl)cc21	40.8%	39.7%	46.1	31.2%	-8.66% (active)	45.2%	2.18% (active)	53.2%	-26.7% (active)	–	13.9%	40.7%	2.77% (active)	0.579% (active)	14.1%	-9.65% (active)	45.6	-21.2% (active)	20.3	21.1%
O=C1Nc2ccccc2/C1=N/N=C/c1c[nH]c2ccccc12	82%	62.7%	72.9	67.3%	63%	75.2%	69.2%	78.4%	91.9%	–	80.2%	71.8%	60%	57.5%	95.6%	78%	92.4	58.3%	65.1	59.5%
CCn1c(Sc2nnc(NC(C)=O)s2)nc2c1c(=O)n(C)c(=O)n2C	82.2%	93.9%	96.5	99.4%	103%	77.6%	93.5%	98.7%	99.6%	–	95.6%	99.1%	96%	91.2%	98%	92.5%	103	99.2%	90.8	91.4%
Cc1c2c(cn1Cc1ccccc1)CCc1cn[nH]c1-2	89.2%	101%	106	89.1%	101%	70.1%	97.5%	99.3%	98.1%	–	51.8%	105%	89.3%	87.6%	81.5%	92.7%	107	117%	89.6	–
Oc1[nH]c2ccccc2c1/C=c1/cc2c(c(-c3ccc(F)cc3)n1)=Nc1ccccc1-2	-5.74% (active)	19.4%	58.7	-47.3% (active)	-23.6% (active)	-17.9% (active)	-58% (active)	-33.7% (active)	-76.8% (active)	–	2.88% (active)	-54.5% (active)	-4.54% (active)	-57.1% (active)	-19.1% (active)	-65.6% (active)	20.9	9.34% (active)	15.4	-36.8% (active)

From PubChem BioAssay (NCI)
